# Shown are actives, neighbours in structure and some others; about 2% of the full set was active somewhere.
# PLAP activator – PLAP enzyme activators, biochemical, luminescence, HTS; purified PLAP enzyme, luminescent substrate read-out; active compounds read high; activation fold at 20 µM; 96,000 tested, 1.2% active; AID 696, 2007; in the data active means activation fold above about 2
# Target sequence (P05187 whole entry, looked up): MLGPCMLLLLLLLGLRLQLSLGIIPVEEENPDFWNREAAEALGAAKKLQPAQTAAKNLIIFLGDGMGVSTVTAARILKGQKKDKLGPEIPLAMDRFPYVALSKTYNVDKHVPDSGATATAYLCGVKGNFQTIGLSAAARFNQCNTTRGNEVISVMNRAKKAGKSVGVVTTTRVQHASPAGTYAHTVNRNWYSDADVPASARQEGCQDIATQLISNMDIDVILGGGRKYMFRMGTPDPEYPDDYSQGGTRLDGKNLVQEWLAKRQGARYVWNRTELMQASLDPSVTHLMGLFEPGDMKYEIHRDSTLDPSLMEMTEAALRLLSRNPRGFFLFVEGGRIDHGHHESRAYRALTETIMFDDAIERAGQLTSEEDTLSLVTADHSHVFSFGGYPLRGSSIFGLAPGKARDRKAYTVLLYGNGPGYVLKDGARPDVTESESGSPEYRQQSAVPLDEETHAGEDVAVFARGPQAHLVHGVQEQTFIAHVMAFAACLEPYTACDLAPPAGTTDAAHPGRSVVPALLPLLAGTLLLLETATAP
# F-actin modifier – modifiers of F-actin cytoskeleton organization, primary screen, imaging, HUVEC, phalloidin staining, high-content imaging. HUVEC TNFa F-actin phalloidin imaging. inhibition, % at 2 µM. 91,000 tested, 0.18% active. AID 836, 2007;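 active means inhibition above the batch mean plus 3 SD and confirmed as a hit by visual image inspection, cut at about 30% in these data, passing the limit was not always enough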
# HUVEC tox TNFa – cytotoxicity in TNFa-stimulated HUVEC, primary screen, cytotoxicity control for VCAM1 expression modulator project, imaging, Hoechst nuclei count; cell count reduction, % at 2 µM; 93,000 tested, 0.17% active; HUVEC TNFalpha-stimulated, Hoechst cell count;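 active means cell count reduction exceeding the screen mean by over 5 SD, scaled to untreated wells per plate, cut at about 78% in these data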;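 further: cells counted after 24 h of TNF alpha exposure following the 1 h pretreatment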
# E-sel TNF inh – E-selectin induction blockers in HUVEC – imaging, immunofluorescence, high content, primary screen; inhibition, % at 2 µM; HUVEC TNFa-induced E-selectin immunofluorescence; AID 1246, 2008; 120,000 tested, 0.71% active;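 active means inhibition above the batch mean plus 3 SD, and confirmed as a hit on visual image review, cut at about 43% in these data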
# VCAM1 TNFa inh – inhibitors of TNFa-induced VCAM1 expression, primary screen, imaging, HUVEC, TNFa stimulus, immunofluorescence. 95,000 tested, 0.48% active. AID 802, 2007. inhibition, % at 2 µM. HUVEC TNFa-induced VCAM-1 immunofluorescence, high-content imaging;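 active means inhibition above the batch mean plus 3 SD, with images confirmed as a hit by eye, cut at about 37% in these data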
# Hits are given with their value; – = inactive; · = no result shown.
SMILES,PLAP activator,F-actin modifier,HUVEC tox TNFa,E-sel TNF inh,VCAM1 TNFa inh
Cc1ccc(CNC(=O)N[C@@H](Cc2ccccc2)C(=O)O)cc1,·,·,·,–,·
Clc1ccc(Oc2nc(N3CCOCC3)nc(N3CCOCC3)n2)cc1,–,–,–,·,–
COCc1[nH]nc2c1C1(C(=O)N(C)c3ccccc31)C(C#N)=C(N)O2 (centres undefined),–,–,–,–,–
Cn1c(-c2c(N)n(CCc3ccccc3)c3nc4ccccc4nc23)nc2ccccc21,2.1,–,–,–,–
Cc1ccc(NC(=O)CSc2nnc(-c3ccc(S(=O)(=O)N4CCCC4)cc3)o2)cc1C,–,–,–,·,–
COc1ccc(C(=O)NCC(C)C)c(OC)c1,·,–,–,91,–
COc1ccc(CCc2nnc(CCC(=O)NCc3ccc4ncccc4c3)o2)cc1,·,·,·,–,·
COCCNC(=O)c1ccccc1NC(=O)c1cccc([N+](=O)[O-])c1C,·,·,·,60.4,·
COc1ccc(OC)c(N(CC(=O)NC2CC2)S(=O)(=O)c2ccc(C)cc2)c1,–,–,89.8,–,–
Cc1ccc(-c2cnc(NC(=O)CCC(=O)N3CCCCC3)n2C)cc1,–,–,–,–,–
COc1ccc2c(=O)c(-c3cnn(-c4ccccc4)c3)c(C)oc2c1,–,–,–,–,–
CC(NC(=O)CCCn1cc([N+](=O)[O-])cn1)c1ccccc1 (centres undefined),·,·,·,–,·
Cc1noc(/C=C/c2ccco2)c1S(=O)(=O)N1CCC(C(=O)NCc2ccco2)CC1,–,–,–,·,–
CCNc1nc(Oc2ccccc2)nc(OC(C)C(=O)OCC)n1 (centres undefined),·,–,–,–,–
CCOC(=O)c1sc(NC(=O)c2cc(-c3ccccc3)nc3ccccc23)c(C#N)c1C,–,–,–,–,–
Cc1cc(NC(=O)Cc2ccccc2)ccc1NC(=O)c1cccs1,·,·,·,–,·
CCC(=O)Nc1cccc(NC(=O)c2cc3ccccc3o2)c1,–,–,87,·,86
O=C(Nc1ccc2nc(SCc3ccc(Cl)cc3)sc2c1)c1ccccc1C(=O)N1CCOCC1,–,–,–,53,–
COc1ccc(Cn2cc(F)c(=O)n(CCC(C)C)c2=O)cc1[N+](=O)[O-],–,–,–,–,–
CC1(C)C(N(O)C(=O)Nc2ccc(Cl)cc2)N(c2ccc(Cl)cc2)C(=O)N1CC(=O)NN (centres undefined),2,·,–,–,–
COc1ccc(C(=O)Oc2c(CN3CCOCC3)cc(Cl)c3cccnc23)cc1,2,–,–,–,–
CCN(CC)S(=O)(=O)c1ccc2c(c1)c(=O)c(C(=O)NCc1ccco1)cn2C,·,·,·,–,·
COc1cc(CNCc2ccccn2)ccc1OCc1c(Cl)cccc1Cl,2,–,–,–,–
Cn1ccnc1C(O)c1cc(C(C)(C)C)c(O)c(C(C)(C)C)c1 (centres undefined),2.2,–,–,–,–
O=C(Nc1nc(N2C(=O)c3ccccc3C2=O)n(-c2ccccc2)n1)c1ccc(F)cc1,2.1,–,–,–,–
SMILES,PLAP activator,F-actin modifier,HUVEC tox TNFa,E-sel TNF inh,VCAM1 TNFa inh
Cc1nc(NC(=O)c2oc3ccccc3c2C)sc1C(=O)N(C)C,·,–,–,96,–
O=[N+]([O-])c1cc(C(F)(F)F)ccc1Sc1ccc2ccccc2n1,–,–,–,–,–
CCCCNC(=S)NNC(=O)c1ccc2c(c1)OCO2,·,·,·,–,·
O=C(c1ccc([N+](=O)[O-])cc1)N(Cc1ccc(Br)cc1)N1C(=O)CCCC1=O,–,·,–,98,–
Oc1c(CN2CCN(c3ccccn3)CC2)cc(Cl)c2cccnc12,–,·,·,–,·
CCC1=NC(c2ccc(OC)cc2OC)N(O)C1(C)C (centres undefined),–,–,–,–,–
CCCC1(C(=O)O)NC(c2ccccc2O)C2C(=O)N(c3cccc(Cl)c3)C(=O)C21 (centres undefined),2.4,–,–,·,–
CCCC1(C(=O)O)NC(c2cccc(OC)c2O)C2C(=O)N(c3ccccc3)C(=O)C21 (centres undefined),–,–,–,·,–
Cc1nn(CCc2n[nH]c(=S)n2-c2cccc(Cl)c2)c(C)c1[N+](=O)[O-],2.2,–,–,–,–
CCCOc1ccc(C(=O)C(CN2CCOCC2)c2ccccc2)cc1 (centres undefined),·,–,–,–,50
Cc1cc(C)cc(NC(=O)CCn2cnc3cc(C)c(C)cc32)c1,·,·,·,–,·
CC1(C)CN2C(=S)N(c3ccccc3)C(c3ccccc3)N2C1 (centres undefined),–,–,–,–,–
COc1ccc(C(=O)Nc2ccc(C3=NNC(=O)CC3C)cc2NC(=O)c2ccc(OC)cc2)cc1 (centres undefined),·,·,·,–,·
